Source: the supplement of paper PMC10849652
Of roughly 7,900 targets only a part is listed; those with a hit were picked by preference. About 0.6% of all pairs of compound and target were hits. Unmarked numbers belong to inactive results.

How the values were obtained:
Test in all cases: log2 fold change, soluble protein after heating vs DMSO (PISA); higher = thermal stabilisation; K562 cells, 10 uM, 30 min; active = over 0.2 and 3.5 SD of the protein, either way, in both replicates (recomputed)
[1] = compound: CC1=C(C=C(C=C1)NC(=O)C2=CC(=CC=C2)C(C)(C)C#N)NC3=CC4=C(C=C3)N=CN(C4=O)C
Summary of the method: (§1)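 K562 cells at 2×10^6 cells/mL were treated with 10 μM compound for 30 min. Aliquots were heated for 3 min across 48°C-58°C, pooled, and extracted in PBS with 0.5% NP-40 at 4°C; soluble protein was the supernatant after 21,000xg for 90 min. Soluble protein was quantified by TMTpro 16plex LC-MS/MS with channel sums equalised, and reported as log2 fold change in thermal stability against DMSO controls, with values from duplicates.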

[2] = compound: CC1=C(C=C(C=C1)NC(=O)C2=CC(=CC=C2)N(C)C)NC(=O)C3=CC=C(C=C3)O
Summary of the method: as §1

[3] = compound: CC1=CC=C(C=C1)SC2=C3C=C(SC3=CN=C2)C(=O)N
Summary of the method: as §1

[4] = compound: CC1=NC(=CC=C1)C2=C(N=C(N2)C(C)(C)C)C3=CC4=NC=CN=C4C=C3
Summary of the method: as §1

Nexturastat A = compound: CCCCN(Cc1ccc(C(=O)NO)cc1)C(=O)Nc1ccccc1 [Nexturastat A]
Summary of the method: as §1

vemurafenib = compound: CCCS(=O)(=O)Nc1ccc(F)c(C(=O)c2c[nH]c3ncc(-c4ccc(Cl)cc4)cc23)c1F [vemurafenib]
Summary of the method: as §1

[5] = compound: CCCS(=O)(=O)Nc1ccc(F)c(C(=O)c2c[nH]c3ncc(Cl)cc23)c1F
Summary of the method: as §1

[6] = compound: CCCc1cc(C)[nH]c(=O)c1CNC(=O)c1cc(-c2ccnc(N3CCN(C)CC3)c2)cc2c1cnn2C(C)C
Summary of the method: as §1

givinostat = compound: CCN(CC)Cc1ccc2cc(COC(=O)Nc3ccc(C(=O)NO)cc3)ccc2c1 [givinostat]
Summary of the method: as §1

barasertib = compound: CCN(CCCOc1ccc2c(Nc3cc(CC(=O)Nc4cccc(F)c4)[nH]n3)ncnc2c1)CCOP(=O)(O)O [barasertib]
Summary of the method: as §1

[7] = compound: CC[C@@H]1C(=O)N(C)c2cnc(Nc3ccc(C(=O)NC4CCN(C)CC4)cc3OC)nc2N1C1CCCC1
Summary of the method: as §1

volasertib = compound: CC[C@@H]1C(=O)N(C)c2cnc(Nc3ccc(C(=O)N[C@H]4CC[C@H](N5CCN(CC6CC6)CC5)CC4)cc3OC)nc2N1C(C)C [volasertib]
Summary of the method: as §1

[8] = compound: CC[C@H](C)N1C=C(C2=C(C=C(C=C21)C3=CN=C(C=C3)N4CCNCC4)C(=O)NCC5=C(C=C(NC5=O)C)C)C
Summary of the method: as §1

epoxomicin = compound: CC[C@H](C)[C@@H](C(=O)N[C@@H]([C@@H](C)O)C(=O)N[C@@H](CC(C)C)C(=O)[C@]1(CO1)C)NC(=O)[C@H]([C@@H](C)CC)N(C)C(=O)C [epoxomicin]
Summary of the method: as §1

[9] = compound: CCn1c(C(=O)N(C2CC2)C2CC2)cc2c3c(ncn3C)c(Nc3cc(C)n(C)n3)nc21
Summary of the method: as §1

[10] = compound: CCn1cc(-c2ccnc3[nH]c(-c4cccc(CN(C)C)c4)cc23)c(-c2ccc(NC(=O)N(C)C)cc2)n1
Summary of the method: as §1

[11] = compound: CN(C)CC(=O)Nc1ccc2[nH]c(=O)c3ccccc3c2c1
Summary of the method: as §1

rosiglitazone = compound: CN(CCOC1=CC=C(C=C1)C[C@H]2C(=O)NC(=O)S2)C3=CC=CC=N3 (racemic) [rosiglitazone]
Summary of the method: as §1

[12] = compound: CN1C2=C(C3=C1C(=O)N(N=C3)CC4=CC(=CC=C4)N)SC(=C2)S(=O)C
Summary of the method: as §1

[13] = compound: CN1CCC(CNc2ccc3ncc(-c4cccc(OC(F)(F)F)c4)n3n2)CC1
Summary of the method: as §1

Sequence of UniProt O75390 (O75390 whole entry, looked up): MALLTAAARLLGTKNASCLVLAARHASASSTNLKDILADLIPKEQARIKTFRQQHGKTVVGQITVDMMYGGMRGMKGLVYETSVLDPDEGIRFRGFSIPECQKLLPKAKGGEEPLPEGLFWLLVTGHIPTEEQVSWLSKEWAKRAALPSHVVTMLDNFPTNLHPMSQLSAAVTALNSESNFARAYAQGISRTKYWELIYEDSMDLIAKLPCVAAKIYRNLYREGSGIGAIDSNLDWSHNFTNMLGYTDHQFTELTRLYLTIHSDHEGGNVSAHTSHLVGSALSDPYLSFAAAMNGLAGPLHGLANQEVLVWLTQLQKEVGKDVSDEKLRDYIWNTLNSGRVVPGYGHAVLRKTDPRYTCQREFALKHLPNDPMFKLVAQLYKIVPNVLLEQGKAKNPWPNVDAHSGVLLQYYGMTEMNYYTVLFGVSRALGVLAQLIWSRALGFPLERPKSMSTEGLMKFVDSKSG
Sequence of UniProt P67870 (P67870 whole entry, looked up): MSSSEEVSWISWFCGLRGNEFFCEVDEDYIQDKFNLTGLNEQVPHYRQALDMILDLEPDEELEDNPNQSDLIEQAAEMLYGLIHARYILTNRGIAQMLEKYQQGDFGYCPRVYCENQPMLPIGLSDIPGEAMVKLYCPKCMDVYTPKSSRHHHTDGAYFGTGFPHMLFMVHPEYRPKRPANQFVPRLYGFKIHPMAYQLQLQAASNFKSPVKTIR
Sequence of UniProt Q8IX12 (Q8IX12 whole entry, looked up): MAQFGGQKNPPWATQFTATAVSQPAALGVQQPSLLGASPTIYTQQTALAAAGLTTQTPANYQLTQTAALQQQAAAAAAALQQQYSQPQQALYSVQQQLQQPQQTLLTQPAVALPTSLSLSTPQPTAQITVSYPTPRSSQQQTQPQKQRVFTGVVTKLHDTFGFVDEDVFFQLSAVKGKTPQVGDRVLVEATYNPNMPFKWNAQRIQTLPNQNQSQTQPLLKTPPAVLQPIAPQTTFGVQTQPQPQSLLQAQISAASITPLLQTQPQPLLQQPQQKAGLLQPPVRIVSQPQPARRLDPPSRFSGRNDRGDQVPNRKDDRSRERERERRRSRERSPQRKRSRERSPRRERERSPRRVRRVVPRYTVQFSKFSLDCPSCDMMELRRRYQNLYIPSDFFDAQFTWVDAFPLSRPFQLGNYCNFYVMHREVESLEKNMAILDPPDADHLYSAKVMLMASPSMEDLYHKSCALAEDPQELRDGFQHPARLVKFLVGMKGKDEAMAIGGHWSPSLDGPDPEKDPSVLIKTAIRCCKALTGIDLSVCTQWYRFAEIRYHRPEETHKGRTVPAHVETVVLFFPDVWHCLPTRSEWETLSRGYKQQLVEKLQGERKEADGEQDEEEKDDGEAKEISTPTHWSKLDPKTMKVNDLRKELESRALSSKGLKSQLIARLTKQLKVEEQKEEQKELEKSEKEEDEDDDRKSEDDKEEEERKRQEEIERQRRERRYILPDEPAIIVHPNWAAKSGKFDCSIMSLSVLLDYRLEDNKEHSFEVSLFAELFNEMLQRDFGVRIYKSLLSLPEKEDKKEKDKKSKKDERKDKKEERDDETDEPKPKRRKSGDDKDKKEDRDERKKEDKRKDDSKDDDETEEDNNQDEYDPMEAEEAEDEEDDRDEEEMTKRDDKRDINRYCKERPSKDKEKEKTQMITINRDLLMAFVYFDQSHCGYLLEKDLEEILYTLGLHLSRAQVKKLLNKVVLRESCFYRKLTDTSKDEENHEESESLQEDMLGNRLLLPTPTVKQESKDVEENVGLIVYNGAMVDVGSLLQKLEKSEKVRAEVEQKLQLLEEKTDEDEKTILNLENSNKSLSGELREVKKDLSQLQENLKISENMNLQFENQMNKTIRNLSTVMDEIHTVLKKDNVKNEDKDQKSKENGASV
Sequence of UniProt Q8IWV2 (Q8IWV2 whole entry, looked up): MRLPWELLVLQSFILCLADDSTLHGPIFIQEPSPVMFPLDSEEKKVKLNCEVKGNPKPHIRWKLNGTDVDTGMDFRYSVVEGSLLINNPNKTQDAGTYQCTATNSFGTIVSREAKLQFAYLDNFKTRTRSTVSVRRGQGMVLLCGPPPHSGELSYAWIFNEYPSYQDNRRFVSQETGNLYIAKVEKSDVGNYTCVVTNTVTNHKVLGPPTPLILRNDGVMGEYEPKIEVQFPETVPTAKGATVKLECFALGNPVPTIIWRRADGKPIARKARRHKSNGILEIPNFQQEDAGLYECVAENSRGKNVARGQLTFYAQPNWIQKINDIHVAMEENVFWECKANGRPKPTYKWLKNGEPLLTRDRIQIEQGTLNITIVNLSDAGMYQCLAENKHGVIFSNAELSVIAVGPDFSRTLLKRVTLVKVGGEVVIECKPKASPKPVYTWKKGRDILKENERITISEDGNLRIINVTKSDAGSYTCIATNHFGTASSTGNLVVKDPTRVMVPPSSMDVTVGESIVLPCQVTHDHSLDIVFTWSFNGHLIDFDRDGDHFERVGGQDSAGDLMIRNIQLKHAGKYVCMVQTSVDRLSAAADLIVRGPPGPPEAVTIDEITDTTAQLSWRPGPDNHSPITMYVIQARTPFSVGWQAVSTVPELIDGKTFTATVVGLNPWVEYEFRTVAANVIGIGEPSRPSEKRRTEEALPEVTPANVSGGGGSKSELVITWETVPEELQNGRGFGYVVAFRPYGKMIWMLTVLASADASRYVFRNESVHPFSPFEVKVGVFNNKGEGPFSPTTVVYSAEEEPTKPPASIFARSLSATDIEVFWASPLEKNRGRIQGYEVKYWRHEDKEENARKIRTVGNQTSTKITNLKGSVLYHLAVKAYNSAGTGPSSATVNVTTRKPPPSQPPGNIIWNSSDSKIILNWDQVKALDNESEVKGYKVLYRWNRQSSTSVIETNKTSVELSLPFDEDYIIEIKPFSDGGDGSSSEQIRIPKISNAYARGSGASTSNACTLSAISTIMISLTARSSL
Sequence of UniProt Q8N4Q1 (Q8N4Q1 whole entry, looked up): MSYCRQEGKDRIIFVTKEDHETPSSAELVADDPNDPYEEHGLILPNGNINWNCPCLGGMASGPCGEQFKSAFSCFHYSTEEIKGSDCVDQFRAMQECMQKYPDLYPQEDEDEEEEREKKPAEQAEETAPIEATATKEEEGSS
Sequence of UniProt P51790 (P51790 whole entry, looked up): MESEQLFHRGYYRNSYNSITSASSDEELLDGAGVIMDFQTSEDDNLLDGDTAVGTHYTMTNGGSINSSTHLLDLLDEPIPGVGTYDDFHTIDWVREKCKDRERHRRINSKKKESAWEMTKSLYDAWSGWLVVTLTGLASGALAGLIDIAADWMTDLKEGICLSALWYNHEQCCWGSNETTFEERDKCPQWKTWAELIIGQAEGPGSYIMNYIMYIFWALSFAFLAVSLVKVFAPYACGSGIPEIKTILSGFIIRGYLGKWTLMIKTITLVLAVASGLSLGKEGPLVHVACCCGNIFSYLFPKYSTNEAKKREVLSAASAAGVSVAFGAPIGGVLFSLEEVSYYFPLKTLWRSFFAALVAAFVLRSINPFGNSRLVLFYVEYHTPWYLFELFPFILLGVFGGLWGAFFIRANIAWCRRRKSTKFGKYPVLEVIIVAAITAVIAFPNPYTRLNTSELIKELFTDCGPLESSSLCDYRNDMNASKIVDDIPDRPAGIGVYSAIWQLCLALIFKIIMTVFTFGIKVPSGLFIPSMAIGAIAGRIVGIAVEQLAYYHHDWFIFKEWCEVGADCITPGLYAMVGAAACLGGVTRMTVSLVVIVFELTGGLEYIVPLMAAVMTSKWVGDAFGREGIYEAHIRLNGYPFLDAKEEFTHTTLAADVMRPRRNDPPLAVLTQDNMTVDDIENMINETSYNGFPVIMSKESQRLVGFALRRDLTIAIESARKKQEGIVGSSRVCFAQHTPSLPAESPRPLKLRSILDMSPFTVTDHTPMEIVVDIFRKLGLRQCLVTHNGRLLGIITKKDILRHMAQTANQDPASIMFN
Sequence of UniProt Q6NZI2 (Q6NZI2 whole entry, looked up): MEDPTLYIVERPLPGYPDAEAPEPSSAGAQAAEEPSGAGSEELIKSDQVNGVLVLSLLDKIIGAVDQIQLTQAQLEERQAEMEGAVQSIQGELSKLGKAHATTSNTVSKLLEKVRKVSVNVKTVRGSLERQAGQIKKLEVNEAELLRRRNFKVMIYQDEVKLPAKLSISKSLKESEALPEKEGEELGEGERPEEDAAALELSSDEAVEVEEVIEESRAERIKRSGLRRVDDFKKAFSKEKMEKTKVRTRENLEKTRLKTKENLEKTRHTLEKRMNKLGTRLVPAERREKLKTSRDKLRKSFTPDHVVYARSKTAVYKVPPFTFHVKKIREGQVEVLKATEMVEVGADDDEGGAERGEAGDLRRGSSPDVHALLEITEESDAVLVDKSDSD
Sequence of UniProt O60563 (O60563 whole entry, looked up): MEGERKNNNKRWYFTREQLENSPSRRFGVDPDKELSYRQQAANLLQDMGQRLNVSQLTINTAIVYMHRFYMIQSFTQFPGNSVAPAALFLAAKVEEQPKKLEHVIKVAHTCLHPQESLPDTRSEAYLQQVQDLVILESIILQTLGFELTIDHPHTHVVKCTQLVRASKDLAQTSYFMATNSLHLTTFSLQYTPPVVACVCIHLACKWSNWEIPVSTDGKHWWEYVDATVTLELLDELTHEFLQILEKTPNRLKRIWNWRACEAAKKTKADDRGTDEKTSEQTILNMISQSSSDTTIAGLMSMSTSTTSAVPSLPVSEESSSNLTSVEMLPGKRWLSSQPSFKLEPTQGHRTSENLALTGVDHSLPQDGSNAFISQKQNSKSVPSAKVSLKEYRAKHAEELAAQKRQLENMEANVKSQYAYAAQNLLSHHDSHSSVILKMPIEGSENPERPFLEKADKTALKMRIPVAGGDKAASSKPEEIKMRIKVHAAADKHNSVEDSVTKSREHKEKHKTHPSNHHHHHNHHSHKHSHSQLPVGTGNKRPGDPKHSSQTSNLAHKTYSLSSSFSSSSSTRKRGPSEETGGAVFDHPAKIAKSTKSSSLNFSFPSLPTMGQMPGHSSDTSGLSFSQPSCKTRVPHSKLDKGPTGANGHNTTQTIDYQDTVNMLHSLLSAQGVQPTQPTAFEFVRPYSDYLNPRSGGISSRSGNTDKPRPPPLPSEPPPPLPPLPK

| Target | log2 fold change [1] | log2 fold change [2] | log2 fold change [3] | log2 fold change [4] | log2 fold change (Nexturastat A) | log2 fold change (vemurafenib) | log2 fold change [5] | log2 fold change [6] | log2 fold change (givinostat) | log2 fold change (barasertib) | log2 fold change [7] | log2 fold change (volasertib) | log2 fold change [8] | log2 fold change (epoxomicin) | log2 fold change [9] | log2 fold change [10] | log2 fold change [11] | log2 fold change (rosiglitazone) | log2 fold change [12] | log2 fold change [13] |
| --- | --- | --- | --- | --- | --- | --- | --- | --- | --- | --- | --- | --- | --- | --- | --- | --- | --- | --- | --- | --- |
| CHCHD4 isoform 2 (UniProt Q8N4Q1) | 0.373 | 0.001 | 0.157 | -0.035 | -0.026 | -0.015 | 0.412 | -0.063 | 0.029 | -0.024 | -0.009 | -0.125 | -0.096 | -0.186 | -0.034 | 0.231 | -0.023 | -0.007 | -0.107 | 0.795 (active) |
| CCAR1 (UniProt Q8IX12) | 0.03 | -0.046 | -0.001 | -0.017 | 0.071 | 0.007 | 0.006 | -0.045 | 0.027 | -0.04 | 0.079 | 0.149 | 0.063 | 0.008 | -0.029 | -0.219 | 0.018 | 0.046 | -0.039 | -0.319 (active) |
| COPS3 (UniProt Q9UNS2) | -0.008 | -0.013 | 0.009 | 0.034 | -0.02 | 0.004 | 0.011 | -0.044 | -0.056 | 0.016 | 0.001 | -0.017 | -0.001 | 0.054 | 0 | -0.014 | -0.017 | 0.007 | -0.038 | -0.03 |
| CCNB1 (UniProt P14635) | 0.021 | -0.043 | 0.011 | 0 | 0.017 | 0.03 | 0.008 | -0.033 | 0.007 | -0.007 | 0.023 | 0.026 | -0.027 | 0.083 | -0.007 | -0.004 | 0.012 | 0.017 | -0.043 | -0.032 |
| CDC42EP1 (UniProt Q00587) | -0.005 | 0.034 | -0.002 | 0.073 | 0.022 | 0.011 | -0.022 | 0.075 | 0.15 | -0.004 | -0.005 | 0.058 | 0.057 | 0.032 | -0.096 | -0.051 | -0.016 | 0.093 | 0.039 | -0.554 (active) |
| CNTN4 (UniProt Q8IWV2) | -0.053 | 0 | 0.035 | -0.244 | 0.342 | -0.038 | 0.058 | 0.364 | 0.278 | 0.055 | -0.016 | -0.14 | -0.084 | 0.149 | -0.208 | -0.157 | 0 | -0.021 | -0.077 | -0.102 |
| CPSF6 isoform 2 (UniProt Q16630) | 0.054 | 0.02 | -0.027 | 0.02 | -0.042 | 0.001 | -0.069 | 0.035 | 0.048 | -0.042 | 0.016 | 0.02 | 0.016 | -0.014 | -0.037 | -0.036 | -0.062 | 0.008 | 0.004 | -0.014 |
| CASP8 isoform 9 (UniProt Q14790) | -0.054 | -0.092 | 0.017 | -0.049 | 0.064 | 0 | 0.177 | 0.114 | 0.115 | 0 | 0.025 | -0.489 (active) | 0.065 | 0.052 | 0.025 | -0.019 | 0 | -0.034 | -0.026 | -0.082 |
| CHAC2 (UniProt Q8WUX2) | -0.001 | 0.025 | 0.037 | 0.015 | -0.026 | 0.04 | 0.031 | -0.08 | 0.007 | 0.079 | -0.343 (active) | -0.227 | 0.035 | -0.025 | 0.039 | -0.03 | 0.002 | 0.028 | -0.04 | 0.041 |
| CTBS (UniProt Q01459) | 0.206 | 0.014 | -0.026 | -0.065 | 0.043 | 0.093 | -0.017 | 0.017 | 0.039 | 0.03 | -0.494 (active) | -0.376 (active) | -0.074 | 0.033 | 0.007 | 0.069 | 0.013 | -0.058 | 0.045 | -0.44 (active) |
| CLCN3 isoform 2 (UniProt P51790) | -0.055 | 0.002 | 0.008 | 0.061 | -0.026 | 0 | 0.03 | -0.023 | 0.029 | -0.006 | -0.047 | -0.113 | 0.026 | 0.003 | 0.018 | -0.032 | 0.024 | 0.001 | -0.028 | -0.079 |
| CS (UniProt O75390) | -0.026 | -0.002 | 0.014 | 0.07 | -0.125 | 0.023 | 0.033 | 0 | -0.041 | 0.027 | 0.04 | 0.158 | 0.027 | 0.01 | 0.032 | -0.059 | 0.032 | 0.083 | -0.088 | -0.222 (active) |
| CAVIN1 (UniProt Q6NZI2) | 0.024 | -0.066 | -0.051 | -0.027 | 0.186 | -0.068 | -0.047 | 0.073 | 0.041 | -0.058 | 0.072 | 0.182 | -0.007 | -0.125 | 0.013 | 0.085 | -0.06 | -0.037 | 0.124 | -0.074 |
| CSNK2B (UniProt P67870) | -0.019 | 0.021 | -0.032 | 0.066 | -0.021 | 0.026 | 0.016 | -0.034 | -0.03 | -0.008 | -0.029 | 0.009 | 0.043 | 0.019 | 0.001 | -0.051 | 0.027 | 0.034 | -0.048 | -0.176 |
| CCNT1 (UniProt O60563) | -0.033 | -0.018 | -0.02 | 0.005 | 0.218 | 0.027 | 0.007 | 0.023 | 0.022 | 0.022 | 0.023 | -0.085 | 0.069 | -0.063 | 0.028 | 0.035 | -0.055 | -0.024 | 0.132 | -0.036 |
| CDK1 (UniProt P06493) | 0.017 | -0.017 | 0.004 | 0.036 | -0.015 | 0.029 | 0.02 | 0.001 | 0.048 | 0.001 | -0.03 | -0.05 | 0.017 | 0.055 | -0.002 | 0 | 0.03 | 0.032 | 0.005 | -0.108 |
